According to PubChem BioAssay AID1159580 (chemical genetic matrix, 2015):
The campaign covered roughly 5,500 compounds. About 2,000 (36%) were called active. Another 18% or so got no clear call; they are omitted. No stated cut-off is given here; in the data, active means normalized growth mostly below about 0.91 (no sharp cut-off); inconclusive means no clear call, values can overlap the other calls; inactive means mostly above about 0.92. The list shows a part of the results.

Assay: chemical genetic growth profiling, strain panel (AID 1159580);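 further: tested at 20 µM; growth read once vehicle control cultures reached saturation at 30 °C; 1 = growth at the plate median or of vehicle wells; lower values mean less growth of the strain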
Conditions: S. cerevisiae deletion strains, growth OD

Measured: normalized growth

COc1ccccc1N1CCN(CCN2C(=O)CC3(CCCC3)CC2=O)CC1
inactive: locus YER002W, strain NOP16, active compounds read low 0.998 | locus YMR263W, strain SAP30, active compounds read low 1 | locus YMR307W, strain GAS1, active compounds read low 0.989 | locus YNL128W, strain TEP1, active compounds read low 0.988 | locus YNL175C, strain NOP13, active compounds read low 0.991 | locus YNL197C, strain WHI3, active compounds read low 0.999 | locus YNL224C, strain SQS1, active compounds read low 1 | locus YOR083W, strain WHI5 (second series), active compounds read low 0.999 | locus YPL055C, strain LGE1, active compounds read low 1 | locus YPL241C, strain CIN2, active compounds read low 1.01
